Screening results as filed in PubChem.
TSHR antagonist = human thyrotropin receptor antagonism; activity change, negative = inhibition, % at 11.5 µM; P16473; AID 504810; TSHR-expressing cells, TSH-stimulated cAMP HTRF, 2 h; active compounds read low; hit rate 0.2% among 330,000;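 active means activity change below a set negative limit, meaning inhibition stronger than a set level, cut at about -70% in these data; inconclusive means activity change between two set negative limits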
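TSHR-expressing cells were treated with compounds, then stimulated with TSH at EC80 (4nM final) for 2 hours at 37 deg C. Cellular cAMP was measured by HTRF competition between lysate cAMP and cAMP-d2 for a cryptate-labelled anti-cAMP antibody.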
uPA generation = inhibitors of cell surface uPA generation; cell surface uPA generation assay, qHTS; Potency, µM (titrated, usually from 38.3 µM), most hits filed as inhibitors; hit rate 0.31% among 330,000; AID 540303; active means well fitted inhibition curve with a large enough effect; inconclusive means small, poorly fitted or top-dose-only effect; inactive means no such curve, though single readings can be large or run the other way; tested in mouse RAW 264.7 cells; further: nearly all actives have a fitted effect of over 55% in size
TCR act = T cell receptor activation; 330,000 tested, under 10 active; Potency, µM (titrated, usually from 9.22 µM), actives largely listed as activators; primary human leukocytes, anti-CD3, IL-2 HTRF, 48 h; AID 504894
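48 hr co-incubation of compounds, a-CD3 beads and primary human leukocytes; IL-2 quantified homogeneously by HTRF with anti-IL-2 K and d2 conjugates.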
PKM2 act = increases activity of human pyruvate kinase M2; hit rate 0.34% among 260,000; Potency, µM (titrated, usually from 57.5 µM), hits mostly activators; P14618; purified PKM2, Kinase-Glo ATP luminescence, activation; response scale: 0% is enzyme alone, no compound; further: nearly all actives have a fitted effect of over 55% in size
Target sequence (P14618 whole entry, looked up): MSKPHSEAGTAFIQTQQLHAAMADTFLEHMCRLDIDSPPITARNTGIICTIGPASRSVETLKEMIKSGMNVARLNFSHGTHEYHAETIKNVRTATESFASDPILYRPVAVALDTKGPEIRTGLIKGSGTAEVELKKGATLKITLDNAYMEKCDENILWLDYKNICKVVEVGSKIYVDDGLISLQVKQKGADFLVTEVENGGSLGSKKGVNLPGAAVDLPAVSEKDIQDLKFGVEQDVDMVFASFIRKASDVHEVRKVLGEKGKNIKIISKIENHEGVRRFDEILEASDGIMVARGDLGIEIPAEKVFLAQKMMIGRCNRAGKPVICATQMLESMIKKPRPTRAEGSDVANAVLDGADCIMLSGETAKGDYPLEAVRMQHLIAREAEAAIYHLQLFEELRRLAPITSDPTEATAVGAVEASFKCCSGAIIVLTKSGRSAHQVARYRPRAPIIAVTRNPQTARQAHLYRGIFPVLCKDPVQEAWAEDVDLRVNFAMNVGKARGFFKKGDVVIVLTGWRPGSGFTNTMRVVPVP
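Purified hPK-M2 (>95% pure) converted ADP (0.1 mM final) to ATP with 0.5 mM PEP in 50 mM imidazole pH7.2, KCl, MgCl2, Tween 20, BSA; 1 h at room temperature. ATP detected by Kinase-Glo luminescence.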
HeLa viability = counter-screen for pyruvate kinase M2 activators: HeLa cytotoxicity. shares compounds with PKM2 act. HeLa viability, CellTiter-Glo ATP luminescence, 24 h. activity change, negative = cytotoxicity, % at 57.5 µM. 230 tested, under 10 active. AID 1898
Each line names hits and unclear results; the compound was inactive in the other large screens (follow-up assays come after a bar, where shown). A selection: hits, their analogues and other compounds. The true share with any hit is near 0.75%. Unless noted, the call rests on the fitted dose curve; in most records, active means well fitted curve in the direction sought with a large enough effect; inconclusive means small, poorly fitted or top-dose-only effect, or another doubt; inactive means no such curve, though single readings can be large; an effect the other way counts as inactive or inconclusive.

CC1(C)CCc2cc(S(=O)(=O)N3CCN(S(=O)(=O)c4c(F)cccc4F)CC3)ccc2O1	none (no result: PKM2 act) | HeLa viability inactive
O=C(CSc1nnc(NC(=O)c2ccc(F)cc2F)s1)NC1CCCC1	none (no result: PKM2 act)
Cc1ccc(C)c2[nH]c(=O)c(CCNC(=O)CCc3ccccc3)cc12	none
C[C@H]1Cc2c(-c3ccccc3)nc3c(c2CO1)CN(S(=O)(=O)c1ccc(C#N)cc1)CC3	none (no result: TSHR antagonist, uPA generation, TCR act)
CN1CCOc2ccc(S(=O)(=O)N3CCN(S(=O)(=O)c4c(F)cccc4F)CC3)cc21	none (no result: uPA generation, TCR act, PKM2 act) | HeLa viability inactive
CC(=O)c1ccc(NC(=O)COC(=O)Cn2cnc3ccccc32)cc1	none (no result: TSHR antagonist, PKM2 act)
c1ccc(-c2nn3c(Cn4cnc5ccccc54)nnc3s2)cc1	PKM2 act 3.2µM (no result: uPA generation) | HeLa viability inactive
COc1ccc(C(=O)NCCN2C(=O)S/C(=C\c3cccnc3)C2=O)cc1[N+](=O)[O-]	PKM2 act 3.5µM | HeLa viability inactive
Cn1c(CO)cnc1S(=O)(=O)Cc1c(Cl)cccc1Cl	none (no result: PKM2 act)
CC(=O)N1N=C(c2ccncc2)CC1c1ccccc1O (stereo not drawn)	PKM2 act 4.5µM | HeLa viability inactive
O=S(=O)(c1ccc2c(c1)OCCO2)N1C[C@@H]2C[C@H]1CN2S(=O)(=O)c1c(F)cccc1F	none (no result: PKM2 act)
O=S(=O)(c1c(F)cccc1F)C1CCN(S(=O)(=O)c2ccc3c(c2)OCCO3)CC1	none (no result: PKM2 act) | HeLa viability inactive
Cc1ccc2oc(C(=O)N(C)Cc3ccc(C)o3)c(C)c2c1	uPA generation inconclusive, PKM2 act 6.3µM | HeLa viability inactive
O=S(=O)(NCC1CN(S(=O)(=O)c2c(F)cccc2F)C1)c1ccc2c(c1)OCCO2	none (no result: PKM2 act) | HeLa viability inactive
O=C(NCCc1ccccc1)c1ccccc1Cl	none
Nc1nc(SCc2ccc(Br)cc2)c2ncn(C3OC(CO)C(O)C3O)c2n1 (stereo not drawn)	none (no result: TSHR antagonist, PKM2 act)
COc1cc2cc(C#N)c(SCC(=O)Nc3cc(C)on3)nc2cc1OC	PKM2 act 0.22µM | HeLa viability inactive
COc1ccc2c3c(c(=O)oc2c1)C1O[C@](CCCCN2C(=O)c4ccccc4C2=O)(Cc2cc(OC)c(OC)cc21)O3	none (no result: TSHR antagonist, uPA generation, TCR act)
CC(CNC(=O)C(C)(C)C)NC(=O)C(C)(C)C (stereo not drawn)	none
CCOC(=O)c1c(NC(=O)CCc2ccc(CC)o2)sc(C)c1C	PKM2 act inconclusive
CCCc1cc(F)c(S(=O)(=O)N2CCN(S(=O)(=O)c3ccc4c(c3)OCCO4)CC2)cc1F	none (no result: TSHR antagonist, uPA generation, TCR act, PKM2 act) | HeLa viability inactive
CC1(C)CC2CC(C)(CN2S(=O)(=O)c2cccc(C(N)=O)c2)C1 (stereo not drawn)	none (no result: PKM2 act)
O=C(c1ccc2c(c1)OCCO2)N1CCN(S(=O)(=O)c2c(F)cccc2F)CC1	none (no result: PKM2 act) | HeLa viability inconclusive
CCN1C(=O)c2cccc3c(S(=O)(=O)Nc4ccccc4)ccc1c23	PKM2 act 4µM (no result: TCR act) | HeLa viability inconclusive
O=S(=O)(c1ccc2c(c1)OCCO2)N1CCCN(S(=O)(=O)c2c(F)cccc2F)CC1	none (no result: PKM2 act) | HeLa viability inactive
CC(=O)C1=C(C)NC(SCC(N)=O)=C(C#N)C1c1ccco1 (stereo not drawn)	none
COC(=O)c1c(NC(=O)CCc2ccc(C)o2)sc(C)c1C	PKM2 act 7.9µM | HeLa viability inactive
CCOc1cc(-c2noc(CCC(=O)Nc3cccnc3)n2)ccc1OC	PKM2 act 1.4µM | HeLa viability inactive
COc1ccccc1N1CCN(S(=O)(=O)c2cc3c(cc2C)NC(=O)CO3)CC1	none
COc1cccc(S(=O)(=O)N2CCN(S(=O)(=O)c3ccc4c(c3)OCCO4)CC2)c1	none (no result: TSHR antagonist, uPA generation, TCR act, PKM2 act) | HeLa viability inactive
Cc1cccc(CN2CCN(c3nc4nonc4nc3NC3CC3)CC2=O)c1	PKM2 act 3.5µM | HeLa viability inactive
Fc1ccccc1Cn1nnc2c(-n3ccnc3)ncnc21	PKM2 act 1.1µM | HeLa viability inactive
COc1ccc2cc(C(=O)N3CCC(Cc4ccccc4)CC3)[nH]c2c1	none (no result: PKM2 act)
N#Cc1ccc(S(=O)(=O)N2CCN(S(=O)(=O)c3ccc4c(c3)OCCO4)CC2)cc1	none (no result: TSHR antagonist, uPA generation, TCR act, PKM2 act) | HeLa viability inactive
CNc1c([N+](=O)[O-])cnn1-c1ccccc1Cl	PKM2 act inconclusive
Nc1nc2ccc(S(=O)(=O)c3ccc4nc(N)sc4c3)cc2s1	PKM2 act 14µM | HeLa viability inactive
COCCNC(=O)C1(CC(C)C)C=CCN1C(C)=O (stereo not drawn)	none (no result: TSHR antagonist, uPA generation, TCR act)
Cc1c([N+](=O)[O-])cc(N2C(=O)C=CC2=O)cc1[N+](=O)[O-]	none (no result: TSHR antagonist, PKM2 act)
O=S(=O)(NCCCCCNS(=O)(=O)c1c(F)cccc1F)c1ccc2c(c1)OCCO2	none (no result: PKM2 act) | HeLa viability inactive
C=CCc1cccc(C=NNC(=O)CN2CCN(Cc3ccccc3)CC2)c1O	none (no result: uPA generation, TCR act, PKM2 act)
O=C(Cn1nnc(-c2ccccc2)n1)N1CCN(S(=O)(=O)c2ccc(Cl)cc2)CC1	PKM2 act 2.5µM (no result: TCR act) | HeLa viability inactive
O=C1CN(S(=O)(=O)c2ccc3c(c2)OCCO3)CCN1S(=O)(=O)c1c(F)cccc1F	none (no result: TSHR antagonist, uPA generation, TCR act, PKM2 act) | HeLa viability inactive
C[C@H]1CN(S(=O)(=O)c2ccc3c(c2)OCCO3)CCN1S(=O)(=O)c1c(F)cccc1F	none (no result: PKM2 act) | HeLa viability inactive
CCCCc1cc(=O)oc2cc(OCC(=O)NC3CCN(Cc4ccccc4)CC3)ccc12	none
Cc1nc(SCC(=O)Nc2cccnc2Cl)nc(C)c1C	none
O=S(=O)(c1ccc(F)cc1)N1CCN(S(=O)(=O)c2ccc3c(c2)OCCO3)CC1	none (no result: PKM2 act) | HeLa viability inactive
O=S(=O)(c1ccc(Cl)cc1)N1CCN(S(=O)(=O)c2ccc3c(c2)OCCO3)CC1	none (no result: TSHR antagonist, uPA generation, TCR act, PKM2 act) | HeLa viability inconclusive
COc1cccc(CN(C(=O)c2cc3ccccc3oc2=O)C2CCS(=O)(=O)C2)c1 (stereo not drawn)	none (no result: PKM2 act)
COc1ccc(N(CC(=O)NC2CCCCC2)C(=O)CNC(=O)c2ccco2)cc1	none
O=c1[nH]c(CN2CCN(c3ccccc3)CC2)nc2scc(-c3ccccc3)c12	none
Cc1ccc(NS(=O)(=O)c2cc3c4c(cccc4c2)C(=O)NC3=O)cc1C	PKM2 act 4µM | HeLa viability inconclusive
COc1cc2c(C(=O)NCc3ccc(C)o3)cn(CC(C)C)c(=O)c2cc1OC	PKM2 act 14µM | HeLa viability inactive
Cn1c(N)c(C(=O)CSc2ccc3c(c2)OCCO3)c(=O)n(C)c1=O	PKM2 act 3.5µM | HeLa viability inactive
CC(C)CC(NC(=O)c1ccc(Cl)cc1)C(=O)OCc1cc([N+](=O)[O-])cc2c1OCOC2 (stereo not drawn)	none
Cc1ccc2oc(C(=O)N(C)Cc3ccon3)c(C)c2c1	uPA generation inconclusive (no result: PKM2 act)
Cc1ccccc1-c1nnn(CC(=O)N2CCN(S(=O)(=O)c3ccc(Cl)cc3)CC2)n1	PKM2 act inconclusive
O=S(=O)(c1ccc2c(c1)OCO2)N1CCN(S(=O)(=O)c2c(F)cccc2F)CC1	none (no result: TSHR antagonist, uPA generation, TCR act, PKM2 act) | HeLa viability inconclusive
O=S(=O)(c1ccc2c(c1)OCCO2)N1CCN(S(=O)(=O)c2c(F)cccc2F)CC1	none (no result: TSHR antagonist, uPA generation, TCR act, PKM2 act) | HeLa viability inconclusive
Clc1ccc2nc(CSc3ncn[nH]3)cn2c1	PKM2 act inconclusive
N#Cc1cc([N+](=O)[O-])ccc1NC(=O)COC(=O)CC1CCCC1	none
